TIM10 inh – growth inhibitors of isogenic TIM10 control yeast, primary screen, counter-screen for tim10-1 yeast inhibitor project, luminescence, uHTS; S. cerevisiae TIM10 strain growth, BacTiter-Glo luminescence, 24 h; inhibition, % at 10 µM; 330,000 compounds, 1.4% hits;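 active = inhibition of 40% or more at the single tested concentration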;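 note: wild-type TIM10 isogenic control strain grown at permissive 25 °C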
PfHsp90 set2 – growth inhibition of PfHsp90-expressing yeast, primary screen, antimalarial PfHsp90 inhibitor project, S. cerevisiae, BacTiter-Glo luminescence, single point, set 2; BacTiter-Glo ATP, 48 h; yeast lacking PDR1 and PDR3 efflux regulators; inhibition, % at 9.4 µM; AID 504621, 2011; 310,000 compounds, 0.32% hits;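 active = every replicate shows inhibition above about 80%, whatever the replicate mean, limit read from the data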
V-ATPase pHluor – regulators of yeast V-ATPase proton pumping, primary screen, pHLuorin cytosolic pH fluorescence. S. cerevisiae. response, % at 10 µM. 350,000 compounds, 0.37% hits; in the data active = response mostly above about 7.3%, no sharp cut-off; inactive = mostly below about 5.4%; note: actives read high
tim23-1 inh – growth inhibitors of tim23-1 mutant yeast, primary screen, luminescence, uHTS; S. cerevisiae tim23-1 growth, BacTiter-Glo luminescence, 24 h; 330,000 compounds, 1.3% hits; inhibition, % at 20 µM;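 active = growth inhibition of the mutant yeast at or above 50%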;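 note: temperature-sensitive mutant grown at 25 °C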
SKKanGAS inh – S. pyogenes SKKanGAS growth inhibitors in kanamycin, primary screen, streptokinase expression inhibitor project, SKKanGAS strain, BacTiter-Glo luminescence; 6 h; inhibition, % at 7.5 µM; 300,000 compounds, 1.3% hits; AID 1662, 2009;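 active = mean replicate score, as percent of positive control median, at least 50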;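 note: strain carries kanamycin resistance gene driven by streptokinase promoter and grows in 40 µg/ml kanamycin; loss of luminescence reflects streptokinase promoter inhibition or plain growth inhibition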
tim10-1 inh – growth inhibitors of tim10-1 mutant yeast, primary screen, luminescence, uHTS; 330,000 compounds, 2.2% hits; inhibition, % at 20 µM; S. cerevisiae tim10-1 ts strain growth, BacTiter-Glo, 24 h;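 active = inhibition of at least 40%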;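 note: mutant grown at 25 °C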
VATPase regulator – yeast V-ATPase proton pumping modulators, confirmation, S. cerevisiae, pH-sensitive GFP, second cherry-pick | shares compounds with V-ATPase pHluor | S. cerevisiae pHLuorin cytosolic pH, V-ATPase proton transport | response, % at 10 µM | 980 compounds, 2% hits | AID 602197, 2012; in the data active = response above about 24%
A number is an active result. Sampled rows, rich in hits. Any-hit rate of the full collection: about 4.6%.

`O=C(C/C(=N/O)c1ccccc1O)C(F)F` gave TIM10 inh inactive, PfHsp90 set2 inactive, V-ATPase pHluor 26, tim23-1 inh inactive, SKKanGAS inh inactive, tim10-1 inh inactive and VATPase regulator inactive.
`Cc1ccc(NC2=CC(=O)C(=O)c3ccccc32)c(C)c1` gave TIM10 inh inactive, PfHsp90 set2 inactive, V-ATPase pHluor inactive, tim23-1 inh inactive and tim10-1 inh inactive.
`C=CCNC(=O)c1nn2cccnc2c1Cl` gave TIM10 inh inactive, PfHsp90 set2 inactive, V-ATPase pHluor 11, tim23-1 inh inactive, SKKanGAS inh inactive, tim10-1 inh inactive and VATPase regulator inactive.
For C[C@@H]1CN([C@H](C)CO)C(=O)c2cc(-c3ccc(C(=O)N(C)C)cc3)cnc2O[C@@H]1CN(C)C(=O)c1cccnc1 the results were V-ATPase pHluor inactive.
O=C(c1cc(Cl)nc2ccccc12)N1CCN(S(=O)(=O)c2ccccc2[N+](=O)[O-])CC1 was read as TIM10 inh inactive, PfHsp90 set2 inactive, V-ATPase pHluor 14, tim23-1 inh inactive, SKKanGAS inh inactive, tim10-1 inh inactive and VATPase regulator inactive.
O[C@@H]([C@H](O)[C@H](O)CBr)[C@H](O)CBr was read as TIM10 inh inactive, PfHsp90 set2 inactive, V-ATPase pHluor inactive, tim23-1 inh inactive, SKKanGAS inh inactive and tim10-1 inh inactive.
Screening Cc1onc(-c2ccccc2)c1C(=O)c1c[nH]c(C(=O)NCc2ccncc2)c1 returned TIM10 inh inactive, PfHsp90 set2 inactive, V-ATPase pHluor 11, tim23-1 inh inactive, SKKanGAS inh inactive, tim10-1 inh inactive and VATPase regulator inactive.
`O=C1/C(=C/c2cccs2)SC(=S)N1N1CCOCC1` gave TIM10 inh inactive, PfHsp90 set2 inactive, V-ATPase pHluor inactive, tim23-1 inh inactive, SKKanGAS inh inactive and tim10-1 inh inactive.
Screening COc1ccc(-c2nc3ccccc3c(=O)n2NC(=O)Cc2ccccc2)cc1 returned TIM10 inh inactive, PfHsp90 set2 inactive, V-ATPase pHluor 9.8, tim23-1 inh inactive, SKKanGAS inh inactive, tim10-1 inh inactive and VATPase regulator inactive.
COc1ccc(C(=O)CNc2ccccc2C#N)cc1 was read as TIM10 inh inactive, PfHsp90 set2 inactive, V-ATPase pHluor 9.3, tim23-1 inh inactive, SKKanGAS inh inactive, tim10-1 inh inactive and VATPase regulator inactive.
Screening CC[C@@]1(c2ccccc2)C(=O)N(C(=O)OC)N1C(=O)OC returned TIM10 inh inactive, PfHsp90 set2 inactive, V-ATPase pHluor inactive, tim23-1 inh inactive, SKKanGAS inh inactive and tim10-1 inh inactive.
O=C(Nc1cccc(C(F)(F)F)c1)c1cccnc1N1CCN(c2ccccc2)CC1 was read as TIM10 inh inactive, PfHsp90 set2 inactive, V-ATPase pHluor 12, tim23-1 inh inactive, SKKanGAS inh 51, tim10-1 inh inactive and VATPase regulator inactive.
`CCCn1c(=O)c2sccc2n2c(CCCC(=O)NC3CCN(Cc4ccccc4)CC3)nnc12` gave TIM10 inh inactive, PfHsp90 set2 inactive, V-ATPase pHluor 10, tim23-1 inh inactive, SKKanGAS inh inactive, tim10-1 inh inactive and VATPase regulator inactive.
C[C@H](CO)N1C[C@H](C)[C@@H](CN(C)Cc2cccc3c2OCCCO3)OCc2cnnn2CCCC1=O was read as V-ATPase pHluor 9.4 and VATPase regulator inactive.
For CCOC(=O)COn1c(=O)c[n+]([O-])c2ccccc21 the results were TIM10 inh inactive, PfHsp90 set2 inactive, V-ATPase pHluor 15, tim23-1 inh inactive, SKKanGAS inh inactive, tim10-1 inh inactive and VATPase regulator inactive.
For COc1cc(CNCc2ccc(OC)c(OC)c2OC)cc(OC)c1 the results were TIM10 inh inactive, PfHsp90 set2 inactive, V-ATPase pHluor 12, tim23-1 inh inactive, tim10-1 inh inactive and VATPase regulator inactive.
For O=C(O)C1C(c2ccccc2)c2ccccc2C(O)C1CO (stereo not drawn) the results were V-ATPase pHluor inactive.
`Cc1c(C(=O)Nc2ccc(-c3nnc4n3CCCCC4)cc2)oc2ccc(Br)cc12` gave TIM10 inh inactive, PfHsp90 set2 inactive, V-ATPase pHluor inactive, tim23-1 inh inactive, SKKanGAS inh inactive and tim10-1 inh inactive.
Screening NS(=O)(=O)c1cccc(NC(=O)c2cc3ccccc3o2)c1 returned TIM10 inh inactive, PfHsp90 set2 inactive, V-ATPase pHluor inactive, tim23-1 inh inactive, SKKanGAS inh inactive and tim10-1 inh inactive.
Screening Cc1ccc(C)c(NC(=S)NCCc2ccc(F)cc2)c1 returned TIM10 inh inactive, PfHsp90 set2 inactive, V-ATPase pHluor inactive, tim23-1 inh inactive, SKKanGAS inh inactive and tim10-1 inh inactive.
`CCNC(=O)/C(C#N)=C/c1c(N2CCN(c3ccc(OC)cc3)CC2)nc2c(C)cccn2c1=O` gave TIM10 inh inactive, PfHsp90 set2 inactive, V-ATPase pHluor 14, tim23-1 inh inactive, SKKanGAS inh inactive, tim10-1 inh inactive and VATPase regulator inactive.
`CCCCCOC(=O)C1=C(C)NC(=O)NC1c1ccccc1` (stereo not drawn) gave TIM10 inh inactive, PfHsp90 set2 inactive, V-ATPase pHluor 12, tim23-1 inh inactive, SKKanGAS inh inactive, tim10-1 inh inactive and VATPase regulator inactive.
For CCOC(=O)C[C@H]1c2ccc(C(F)(F)F)cc2S(=O)(=O)N1c1cccc(OC)c1 the results were TIM10 inh inactive, PfHsp90 set2 inactive, V-ATPase pHluor inactive, tim23-1 inh inactive, SKKanGAS inh inactive and tim10-1 inh inactive.
Screening COc1cccc(NC(=O)c2ccccc2-c2ccccc2)c1 returned TIM10 inh inactive, PfHsp90 set2 inactive, V-ATPase pHluor 8.8, tim23-1 inh inactive, SKKanGAS inh inactive, tim10-1 inh inactive and VATPase regulator inactive.
COc1ccc(-c2nn(C)c(=O)c3ccccc23)cc1NC(=O)Cn1nc(C)c2ccccc2c1=O was read as TIM10 inh inactive, PfHsp90 set2 inactive, V-ATPase pHluor 9.9, tim23-1 inh inactive, SKKanGAS inh inactive, tim10-1 inh inactive and VATPase regulator inactive.
`O=C(Nc1ccccc1)C1=C[C@H](c2ccc(Br)cc2)C[C@H](OCc2ccc(CO)cc2)O1` gave TIM10 inh inactive, PfHsp90 set2 inactive, V-ATPase pHluor inactive, tim23-1 inh inactive, SKKanGAS inh inactive and tim10-1 inh inactive.

From PubChem BioAssay
